Experimental data taken from PubChem BioAssay (EPA / NIEHS).
Activity calls are given as the source filed them. How the source made its calls: active means hit-call score of the fitted dose curve at least 0.9, where 1 is the maximum; inactive means score below 0.9.

How the values were obtained:
[1] = read-out: Tissue Factor, F3 (gene 2152); assay: BSK_CASM3C_TissueFactor: BioMAP Diversity Plus: CASM3C Assay for Tissue Factor Biomarker Activity (AID 2283052); details: primary human coronary artery smooth muscle cells; actives raise or lower the signal;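 further: cell surface tissue factor protein level read by ELISA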
[2] = read-out: Interferon-gamma inducible Protein 10 (IP10), CXCL10 (gene 3627); assay: BSK_hDFCGF_IP10: BioMAP Diversity Plus: hDFCGF Assay for Interferon-gamma inducible Protein 10 (IP10) Biomarker Activity (AID 2283053); details: primary human foreskin fibroblasts; actives raise or lower the signal
In short: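 Human foreskin fibroblast primary cells (hDFCGF system) were dosed with chemical and assayed at 24 h; IP-10 measured by ELISA. Activity fitted bidirectionally relative to DMSO negative control as baseline.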

[3] = read-out: Urokinase-type plasminogen activator receptor (uPAR), PLAUR (gene 5329); assay: BSK_CASM3C_uPAR: BioMAP Diversity Plus: CASM3C Assay for Urokinase-type plasminogen activator receptor (uPAR) Biomarker Activity (AID 2283054); details: primary human coronary artery smooth muscle cells; actives raise or lower the signal;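 further: cell-surface uPAR protein level quantified by ELISA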
[4] = read-out: Vascular cell adhesion molecule 1 (VCAM1), VCAM1 (gene 7412); assay: BSK_CASM3C_VCAM1: BioMAP Diversity Plus: CASM3C Assay for Vascular cell adhesion molecule 1 (VCAM1) Biomarker Activity (AID 2283055); details: primary human coronary artery smooth muscle cells; actives raise or lower the signal;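 further: VCAM-1 protein level quantified by ELISA on the cells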
[5] = read-out: Collagen III, COL3A1 (gene 1281); assay: BSK_hDFCGF_CollagenIII: BioMAP Diversity Plus: hDFCGF Assay for Collagen III Biomarker Activity (AID 2283056); details: primary human foreskin fibroblasts; actives raise or lower the signal
In short: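 ELISA readout of Collagen III in human dermal (foreskin) fibroblasts, taken 24 h post-treatment. Gain or loss relative to DMSO vehicle fitted in both directions.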

[6] = read-out: Epidermal growth factor receptor (EGFR), EGFR (gene 1956); assay: BSK_hDFCGF_EGFR: BioMAP Diversity Plus: hDFCGF Assay for Epidermal growth factor receptor (EGFR) Biomarker Activity (AID 2283057); details: primary human foreskin fibroblasts; actives raise or lower the signal
In short: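 Primary human foreskin fibroblasts were exposed to compound for 24 h, after which cell-surface EGFR was quantified by ELISA. Activity was fitted bidirectionally against the DMSO negative control as baseline.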

[7] = BSK_hDFCGF_Proliferation: Cell Proliferation Assessment in the BioMAP Diversity Plus: hDFCGF Assay (AID 2283059); details: primary human foreskin fibroblasts;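 further: curves fitted for both rise and fall of signal versus DMSO baseline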
In short: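 This proliferation readout used SRB total-protein staining of human foreskin fibroblasts […], normalized to DMSO with bidirectional curve fitting.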

[8] = read-out: Macrophage colony-stimulating factor (MCSF), CSF1 (gene 1435); assay: BSK_hDFCGF_MCSF: BioMAP Diversity Plus: hDFCGF Assay for Macrophage colony-stimulating factor (MCSF) Biomarker Activity (AID 2283060); details: primary human foreskin fibroblasts; actives raise or lower the signal
In short: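 M-CSF levels read by ELISA at 24 h post-dosing in human skin fibroblasts. Parallel cultures stained with SRB assessed cytotoxicity at the same time point; response fitted in both directions against the DMSO baseline.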

[9] = read-out: Interleukin-8 (IL8), CXCL8 (gene 3576); assay: BSK_hDFCGF_IL8: BioMAP Diversity Plus: hDFCGF Assay for Interleukin-8 (IL8) Biomarker Activity (AID 2283058); details: primary human foreskin fibroblasts; actives raise or lower the signal
In short: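 IL-8 levels read by ELISA at 24 hours after dosing human skin fibroblast cultures. Parallel SRB staining assessed overt cytotoxicity, and gain or loss of signal was fitted against DMSO control.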

[10] = BSK_hDFCGF_SRB: Viability Assessment in the BioMAP Diversity Plus: hDFCGF Assay (AID 2283061); details: primary human foreskin fibroblasts;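 further: cells exposed to compound for 24 h before the read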
In short: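 Viability was read as total protein: after 10% TCA fixation, wells were stained with 0.1% sulforhodamine B and read at 560 nm. Primary human foreskin fibroblasts were dosed for 24 h, with bidirectional fitting versus DMSO.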

SMILES	outcome [1]	outcome [2]	outcome [3]	outcome [4]	AC50 [5]	outcome [6]	outcome [7]	outcome [8]	outcome [5]	outcome [9]	AC50 [7]	outcome [10]	AC50 [2]	AC50 [4]	AC50 [8]	AC50 [10]	AC50 [9]
COCCOCCOC	inactive	inactive	inactive	inactive	0.148 µM (active)	inactive	inactive	inactive									
CNCc1cc(F)ccc1Oc1ccc(Cl)c(Cl)c1	inactive	inactive	inactive	inactive		inactive		inactive	inactive	inactive	23.8 µM (active)	inactive					
Cc1cc(NC(=O)C(=O)O)cc(C)c1Oc1ccc(O)c2c1CCC2	inactive	inactive	inactive	inactive		inactive	inactive	inactive	inactive	inactive		inactive					
CCCCCCCCCCC	inactive	inactive	inactive	inactive		inactive	inactive	inactive	inactive	inactive		inactive					
CC(=O)OCCOCCOCCOC(C)=O	inactive	inactive	inactive	inactive		inactive	inactive	inactive	inactive	inactive		inactive					
O=[N+]([O-])C(CO)(CO)CO	inactive	inactive	inactive	inactive		inactive		inactive	inactive	inactive	14.1 µM (active)						
CC(=O)OC/C=C(\C)CCC=C(C)C	inactive	inactive	inactive	inactive		inactive		inactive	inactive	inactive	0.597 µM (active)	inactive					
CCOC(=O)C(C)(C)Oc1ccc(Cl)cc1	inactive	inactive	inactive	inactive		inactive	inactive	inactive	inactive	inactive		inactive					
C1CCC(SSC2CCCCC2)CC1	inactive		inactive		11.7 µM (active)	inactive				inactive	15.9 µM (active)		30.4 µM (active)	28.8 µM (active)	20 µM (active)	32.2 µM (active)	
CC(C)c1ccc(C(=O)N=C(N)N)cc1S(C)(=O)=O	inactive	inactive	inactive	inactive		inactive	inactive	inactive	inactive	inactive							
O=C(O)CCCCC(=O)O	inactive	inactive	inactive	inactive		inactive	inactive	inactive	inactive	inactive		inactive					
CCCCCCCC=O	inactive	inactive	inactive	inactive		inactive	inactive	inactive	inactive	inactive							
CCCc1cc(=O)[nH]c(=S)[nH]1	inactive	inactive	inactive	inactive		inactive	inactive	inactive	inactive								
C=CCc1ccc(O)c(OC)c1	inactive	inactive	inactive	inactive		inactive	inactive	inactive	inactive	inactive							
COc1cc(C=O)ccc1O	inactive	inactive	inactive	inactive		inactive	inactive	inactive	inactive	inactive							
NCCO	inactive	inactive	inactive	inactive		inactive	inactive	inactive	inactive	inactive							
CCCCOC(=O)CCCCCCCCC(=O)OCCCC	inactive	inactive	inactive	inactive		inactive	inactive	inactive	inactive	inactive		inactive					
COc1ccc(C)cc1N	inactive	inactive	inactive	inactive		inactive	inactive	inactive	inactive	inactive		inactive					
CC(CO)OC(C)CO (centres undefined) (tested in a mixture with another compound)	inactive	inactive	inactive	inactive		inactive	inactive	inactive	inactive	inactive							
CCOC(=O)CCC(=O)OCC	inactive	inactive	inactive	inactive		inactive	inactive	inactive	inactive	inactive		inactive					
Nc1ccccc1N	inactive	inactive	inactive			inactive		inactive	inactive		16 µM (active)			4.05 µM (active)			
CCCCN(CCCC)CCCC	inactive	inactive	inactive	inactive		inactive	inactive	inactive	inactive								
O=C(O)Cc1ccccc1Nc1c(Cl)cccc1Cl	inactive	inactive	inactive	inactive	20 µM (active)	inactive		inactive		inactive	20 µM (active)						
Cc1nc(-c2ccc3c(c2)CCN(CCC2CCC(NC(=O)/C=C/c4ccc(F)cc4)CC2)CC3)no1 (centres undefined)	inactive	inactive	inactive			inactive	inactive	inactive	inactive	inactive				6.35 µM (active)			
CCCCCCCCCCCC(=O)OC	inactive	inactive	inactive	inactive		inactive		inactive	inactive	inactive	28.9 µM (active)	inactive					

SMILES	outcome [1]	outcome [2]	outcome [3]	outcome [4]	AC50 [5]	outcome [6]	outcome [7]	outcome [8]	outcome [5]	outcome [9]	AC50 [7]	outcome [10]	AC50 [2]	AC50 [4]	AC50 [8]	AC50 [10]	AC50 [9]
Cc1ccc(C(C)C)c(O)c1	inactive	inactive	inactive	inactive		inactive	inactive	inactive	inactive	inactive		inactive					
CCCCCCCCCCO	inactive	inactive	inactive	inactive		inactive	inactive	inactive	inactive	inactive		inactive					
OC[C@@H](O)[C@@H](O)[C@H](O)[C@H](O)CO	inactive	inactive	inactive	inactive		inactive	inactive	inactive	inactive	inactive		inactive					
O=c1[nH]cc(F)c(=O)[nH]1	inactive	inactive	inactive	inactive		inactive		inactive	inactive	inactive	9.52 µM (active)						
CCCCc1ccc2c(n1)[C@@H](c1ccc(OC)cc1C[C@H](C)C(=O)O)[C@H](C(=O)O)[C@H]2c1ccc2c(c1)OCO2	inactive	inactive	inactive	inactive		inactive	inactive	inactive	inactive			inactive					
NS(=O)(=O)c1cc2c(cc1Cl)NCNS2(=O)=O	inactive	inactive	inactive	inactive		inactive	inactive	inactive		inactive							
COC(=O)c1ccc(O)cc1	inactive	inactive	inactive	inactive		inactive	inactive	inactive		inactive							
Cc1cccc(C)c1O	inactive	inactive	inactive	inactive		inactive	inactive	inactive	inactive								
CC1(C)NC(=O)NC1=O	inactive	inactive	inactive	inactive		inactive	inactive	inactive	inactive			inactive					
CCCCCCC(=O)OCC	inactive	inactive	inactive	inactive		inactive	inactive	inactive		inactive							
CC(=O)Oc1ccccc1C(=O)O	inactive	inactive	inactive	inactive		inactive	inactive	inactive		inactive							
FC(F)(F)C(F)(F)C(F)(F)C(F)(F)C(F)(F)C(F)(F)CCI	inactive	inactive	inactive	inactive		inactive	inactive	inactive		inactive							
COc1ccc2c(c1)c(CC(=O)O)c(C)n2C(=O)c1ccc(Cl)cc1	inactive	inactive	inactive	inactive		inactive		inactive		inactive	13.1 µM (active)						
Cc1nc(C)nc(N2C[C@@H](C)N(c3ccnc([C@@H](C)O)n3)[C@@H](C)C2)n1	inactive	inactive	inactive	inactive		inactive	inactive	inactive	inactive			inactive					
NC(=O)Cn1c(=O)cc(CCN2CCN(c3nccc4sccc34)CC2)c2ccc(F)cc21	inactive	inactive	inactive	inactive		inactive	inactive	inactive		inactive							
Clc1cc(Cl)c(Cl)cc1Cl	inactive	inactive	inactive	inactive		inactive	inactive	inactive	inactive								
Cc1oc(-c2ccccc2)nc1CCOc1cccc2c1ccn2CCC(=O)O	inactive	inactive	inactive	inactive		inactive	inactive	inactive	inactive			inactive					
c1cc(-c2ccncc2)ccn1	inactive	inactive	inactive	inactive		inactive	inactive	inactive	inactive								
Oc1ccc2c(c1)OC[C@@H](N1CCC(O)(c3ccc(F)cc3)CC1)[C@H]2O	inactive	inactive	inactive	inactive		inactive	inactive	inactive	inactive			inactive					
Cc1cccc(Nc2cc(Cl)nc(SCC(=O)O)n2)c1C	inactive	inactive	inactive	inactive		inactive	inactive	inactive	inactive			inactive					
Cc1c(C(=O)O)c(O)cc2c1C(=O)c1c(O)c([C@@H]3O[C@H](CO)[C@@H](O)[C@H](O)[C@H]3O)c(O)c(O)c1C2=O	inactive	inactive	inactive	inactive		inactive		inactive		inactive	3.88 µM (active)						
C[Si]1(C)O[Si](C)(C)O[Si](C)(C)O[Si](C)(C)O1	inactive	inactive	inactive	inactive		inactive	inactive	inactive		inactive							
CCCCCCCCCCCCCCCC	inactive	inactive	inactive	inactive		inactive	inactive	inactive		inactive							
CCCCC(CC)COC(=O)CC(C(=O)OCC(CC)CCCC)S(=O)(=O)O (centres undefined)	inactive		inactive	inactive	8.52 µM (active)						10 µM (active)		7.42 µM (active)		9.34 µM (active)	24.4 µM (active)	12.9 µM (active)
